# Screen size: about 66,000 compounds; about 960 (1.5%) showed an effect of 50% or more. Many of the other results were omitted from the sample, so strong results are more common in it than they were.
# Test system: Trypanosoma brucei
# Experiment: Trypanosoma brucei 72 hour study
# Assay type: functional, organism-based
# Set-up: scale not given: in the data most compounds retested in dose-response had high values
structure (smiles),measurement,setting,value
Cc1nc(C2CCCN2C(=O)c2ccc3c(c2)nc(C)n3C)no1 (configuration not stated),Percent Effect,10 µM,-28.6%
same,Percent Effect,"30.3 µM, […]",-7.833%
CS(=O)(=O)CC(=O)N1C[C@H]2CCC[C@@]2(COc2ccccn2)C1.O=C(O)C(F)(F)F,Percent Effect,"30.3 µM, […]",-20.95%
CC(C)Oc1ccc(C(=O)NCc2ccc3c(c2)CCCN3C)cn1,Percent Effect,"30.3 µM, […]",9.808%
COC(=O)c1cccc(C(=O)NCc2ccc3c(c2)CCCN3C)c1,Percent Effect,"30.3 µM, […]",1.912%
CN1CCCc2cc(CNC(=O)c3ccncc3)ccc21,Percent Effect,"30 µM, 30.03 µM",8.977%
CN1CCCc2cc(CNC(=O)c3cc[n+]([O-])cc3)ccc21,Percent Effect,"30.3 µM, […]",2.114%
COc1cc(C(=O)NCc2ccc3c(c2)CCCN3C)cc(OC)c1Br,Percent Effect,"30.3 µM, […]",56.02%
CN1CCCc2cc(CNC(=O)c3ccc(-n4cnnc4)cc3)ccc21,Percent Effect,"30.3 µM, […]",53.86%
CC(C)n1c(=O)c2ccccc2n(CCCN(C)C)c1=O.Cl,Percent Effect,"30 µM, 30.03 µM",2.697%
COCC(=O)Nc1ccnn1-c1ccc(Cl)cc1,Percent Effect,"30.3 µM, […]",12.6%
Cc1ncc2c(n1)C1(CCN(C(=O)C(C)C)CC1)OCC2.Cl,Percent Effect,"30.3 µM, […]",-4.848%
O=C(Cn1ccc2sccc2c1=O)NCc1ccccc1F,Percent Effect,"30 µM, 30.03 µM",1.93%
Clc1cc(NCc2ccncc2)nc2[nH]ccc12,Percent Effect,"30 µM, 30.03 µM",-24.9%
COc1ccc(CCNC(=O)C2CCC(Cn3cnnn3)CC2)cc1 (configuration not stated),Percent Effect,"30 µM, 30.03 µM",42.94%
O=C(NCCc1ccccc1)C1CCC(Cn2cnnn2)CC1 (configuration not stated),Percent Effect,"30 µM, 30.03 µM",56%
COc1ccccc1CCNC(=O)C1CCC(Cn2cnnn2)CC1 (configuration not stated),Percent Effect,"30 µM, 30.03 µM",-33.08%
Cl.Clc1ccccc1CN1CCc2nc(C3CCNCC3)ncc2C1,Percent Effect,"30.3 µM, […]",9.906%
O=C(NCCCOCC1CC1)Nc1ccc(-n2cncn2)c(F)c1,Percent Effect,10 µM,-25.61%
CNS(=O)(=O)c1ccccc1N1CCN(C(=O)NC(C)C)CC1,Percent Effect,"30 µM, 30.03 µM",-6.64%
CC(=O)c1ccc(N2CCN(C(=O)NC(C)c3ccc(C)o3)CC2)cc1 (configuration not stated),Percent Effect,"30 µM, 30.03 µM",19.85%
CN(C(=O)NC1CC1)C1CCN(c2ccc(Cl)cc2)CC1,Percent Effect,"30 µM, 30.03 µM",-50.01%
Cn1cc(NC(=O)CNC(=O)N2CCN(c3ccc(Cl)cc3)CC2)cn1,Percent Effect,"30.3 µM, […]",4.499%
CC(C)NC(=O)C(C)NC(=O)N1CCN(c2ccc(Cl)cc2)CC1 (configuration not stated),Percent Effect,"30 µM, 30.03 µM",51.3%
CC(NC(=O)N1CCN(c2ccc(Cl)cc2)CC1)C(=O)N1CCSCC1 (configuration not stated),Percent Effect,"30 µM, 30.03 µM",25.8%
CC(C)NC(=O)[C@H](C)NC(=O)N1CCN(c2ccc(Cl)cc2)CC1,Percent Effect,"30 µM, 30.03 µM",36.61%
CC(C)NC(=O)[C@@H](NC(=O)N1CCN(c2ccc(Cl)cc2)CC1)C(C)C,Percent Effect,"30 µM, 30.03 µM",72.09%
CC(C)NC(=O)C(NC(=O)N1CCN(c2ccc(Cl)cc2)CC1)C(C)C (configuration not stated),Percent Effect,"30 µM, 30.03 µM",55.67%
CC(C)C(NC(=O)N1CCN(c2ccc(Cl)cc2)CC1)C(=O)NC1CC1 (configuration not stated),Percent Effect,"30 µM, 30.03 µM",53.99%
C[C@H](NC(=O)N1CCN(c2ccc(Cl)cc2)CC1)C(=O)N1CCSCC1,Percent Effect,"30 µM, 30.03 µM",-37.38%
CC(C)[C@H](NC(=O)N1CCN(c2ccc(Cl)cc2)CC1)C(=O)NC1CC1,Percent Effect,"30 µM, 30.03 µM",-23.38%
CSc1ccc(-c2nc(CN3CCC(NC(C)=O)CC3)c(C)o2)cc1,Percent Effect,"30 µM, 30.03 µM",23.08%
NC(=O)c1ccccc1NC(=O)CCN1CCN(c2ccccc2)CC1,Percent Effect,"30 µM, 30.03 µM",4.761%
Cc1nc(-c2ccccc2)sc1C(=O)N(C1CC1)C1CC(=O)NC1=O (configuration not stated),Percent Effect,"30 µM, 30.03 µM",37.33%
Cc1nccn1CCCn1cncc1-c1ccc2c(c1)CCC(C)N2C.Cl (configuration not stated),Percent Effect,"30.3 µM, […]",17.11%
O=C(O)C(F)(F)F.O=C(c1cccc(Cl)c1)N1CCCn2c(CN3CCCCC3)nnc2C1,Percent Effect,"30 µM, 30.03 µM",5.337%
CCN(Cc1ccc(C(C)=O)cc1)CC1CCOCC1,Percent Effect,"30 µM, 30.03 µM",98.5%
Cc1noc(C)c1C(=O)N1CC[C@]2(C[C@@H](OCc3cccnc3)CO2)C1.O=C(O)C(F)(F)F,Percent Effect,"30.3 µM, […]",-230.9%
COc1ccccc1OCCNS(=O)(=O)N1CCOCC1,Percent Effect,"30 µM, 30.03 µM",-16.37%
O=C(NCCSCc1ccc(Br)s1)C1CCCN(c2cnccn2)C1 (configuration not stated),Percent Effect,"30 µM, 30.03 µM",-0.7253%
O=C(NCCSCc1cccs1)C1CCCN(C(=O)N2CCCC2)C1 (configuration not stated),Percent Effect,"30 µM, 30.03 µM",-13.33%
O=C(NCCSCc1ccc(Br)s1)C1CCCN(C(=O)c2cccs2)C1 (configuration not stated),Percent Effect,"30 µM, 30.03 µM",59.17%
COc1ccc(OCC(=O)NS(=O)(=O)c2ccc(Br)s2)cc1,Percent Effect,10 µM,-20.86%
Cc1ccc2c(n1)N(Cc1ccncc1)CCN(S(C)(=O)=O)C2.O=C(O)C(F)(F)F.O=C(O)C(F)(F)F,Percent Effect,"30 µM, 30.03 µM",-12.2%
COCCn1cc2c(n1)C(CNCc1ccsc1)OCC2.O=C(O)C(F)(F)F (configuration not stated),Percent Effect,"30.3 µM, […]",-36.05%
Cn1cnnc1C1CCN(C(=O)c2cc(-c3ccccc3)on2)CC1,Percent Effect,"30 µM, 30.03 µM",-50.55%
COCCN1C(=O)[C@H]2CC[C@@H]1CN(S(=O)(=O)c1ccc(C#N)cc1)C2,Percent Effect,"30.3 µM, […]",-35.87%
COc1ccc(Cn2c(C3CCNCC3)cc3cccnc32)cc1.Cl,Percent Effect,"30.3 µM, […]",99.58%
CN(c1ncnc2ccccc12)C1CCCN(c2cccnn2)C1 (configuration not stated),Percent Effect,"30.3 µM, […]",-20.2%
O=C(Cc1cccc(F)c1)N1C[C@H]2CN(Cc3ccccn3)C[C@H]2C1.O=C(O)C(F)(F)F,Percent Effect,"30.3 µM, […]",-6.988%
Cn1nccc1C(=O)N1CC[C@]2(C[C@H](OCc3ccccn3)CO2)C1.O=C(O)C(F)(F)F,Percent Effect,"30.3 µM, […]",-48.61%
COc1ncccc1C(=O)N1CC[C@H]2C[C@@H](c3nccs3)O[C@@H]2C1,Percent Effect,"30 µM, 30.03 µM",-31.44%
Cn1cc(C2CCCN2C(=O)c2cnc(C3CC3)s2)cn1 (configuration not stated),Percent Effect,"30 µM, 30.03 µM",-42.9%
CN(C)CC1(O)CCN(S(=O)(=O)c2cccc(F)c2)C1 (configuration not stated),Percent Effect,"30.3 µM, […]",-12.71%
COCCOc1ccccc1CNCC1COC2(CCCC2)O1 (configuration not stated),Percent Effect,"30 µM, 30.03 µM",102%
CC(C)NC(=O)[C@H]1C[C@@H]2CN(C(=O)NCc3ccccc3)C[C@H]1O2,Percent Effect,"30 µM, 30.03 µM",43.99%
CN(C)C[C@]12COC[C@H]1CN(Cc1ccc3c(c1)OCO3)C2.O=C(O)C(F)(F)F.O=C(O)C(F)(F)F,Percent Effect,"30.3 µM, […]",5.402%
COCCn1cc(NC(=O)NCC2CCN(c3ccccc3)C2)cn1 (configuration not stated),Percent Effect,"30 µM, 30.03 µM",-68.77%
CNC(=O)[C@@H]1C[C@H]2CN(C(=O)c3ccco3)C[C@H]2N1C(C)C.O=C(O)C(F)(F)F,Percent Effect,"30.3 µM, […]",-12.88%
COc1cc(-c2nc3c([nH]2)CCCNC3=O)ccc1O,Percent Effect,"30 µM, 30.03 µM",4.773%
Cn1ncc2c1CCCC2NCc1cccnc1 (configuration not stated),Percent Effect,"30 µM, 30.03 µM",-8.249%
CN(C)C(=O)COCC1CN(S(C)(=O)=O)Cc2ncn(C)c21.O=C(O)C(F)(F)F (configuration not stated),Percent Effect,"30.3 µM, […]",-29.75%
COc1ccc(NC(=O)CCc2c(C)nc3cc(O)nn3c2C)cn1,Percent Effect,"30 µM, 30.03 µM",73.91%
CCn1ccnc1C1CCN(Cc2c(F)cccc2F)CC1,Percent Effect,"30 µM, 30.03 µM",86.79%
CN(C)S(=O)(=O)c1cccc(CNc2cc(CO)ccc2Cl)c1,Percent Effect,"30.3 µM, […]",18.15%
Fc1cccc(N2CCCC3(CN(Cc4ccco4)CCO3)C2)c1.O=C(O)C(F)(F)F.O=C(O)C(F)(F)F (configuration not stated),Percent Effect,"30.3 µM, […]",99.09%
Cc1ccc(OCc2nnc(SCC3CCCN(C)C3)o2)cc1 (configuration not stated),Percent Effect,"30.3 µM, […]",-4.572%
O=C(C1=CCCC1)N1CCO[C@H]2[C@@H](Oc3ccccn3)CC[C@@H]21.O=C(O)C(F)(F)F,Percent Effect,"30 µM, 30.03 µM",21.55%
CCCn1cc(S(=O)(=O)N[C@H]2CN(CCO)C[C@@H]2C2CC2)cn1,Percent Effect,"30 µM, 30.03 µM",-20.35%
CCCn1cc(-c2cc(-c3ccoc3)c(C#N)c(N)n2)c(C)n1,Percent Effect,"30 µM, 30.03 µM",-1.944%
CN(C)c1nc(N)nc(CN2CCCC2c2ccsc2)n1 (configuration not stated),Percent Effect,"30 µM, 30.03 µM",-20.26%
CS(=O)(=O)N1C[C@H]2CCC[C@@]2(COc2ccccn2)C1.O=C(O)C(F)(F)F,Percent Effect,"30 µM, 30.03 µM",-36.44%
Cc1cnc(CN(Cc2ccc(C#N)cc2F)C2CCN(C)C2)o1 (configuration not stated),Percent Effect,"30 µM, 30.03 µM",-34.7%
Cc1noc(CNC(=O)NCCOc2ccc(Cl)cc2)n1,Percent Effect,"30 µM, 30.03 µM",-8.016%
CCCn1cc(-c2cc(-c3c[nH]cn3)c(C#N)c(N)n2)c(C)n1,Percent Effect,"30 µM, 30.03 µM",58.89%
O=C(Nc1nccs1)c1csc(NC2CCCC2)n1,Percent Effect,"30 µM, 30.03 µM",93.86%
CCc1nnc2n1CCN(C(=O)CCOc1ccc(C)cc1C)C2,Percent Effect,"30 µM, 30.03 µM",-30.52%
CCc1nc(NCC(=O)N2CCOCC2)c2c(n1)c(C)nn2CC,Percent Effect,"30 µM, 30.03 µM",60.24%
Cc1ccc2c(n1)N(CCN(C)C)CCN(C(=O)c1ccc[nH]1)C2.O=C(O)C(F)(F)F.O=C(O)C(F)(F)F,Percent Effect,"30 µM, 30.03 µM",4.99%
N[C@H]1CC[C@@H](n2cc(C(=O)N[C@H]3CCCc4ccccc43)nn2)CC1,Percent Effect,"30 µM, 30.03 µM",-48.79%
Cc1nc(-c2ccc(CO)cc2)cc(C2CCNCC2)n1.Cl,Percent Effect,"30.3 µM, […]",-17.1%
CN(C)C[C@@H]1C[C@@H]2CN(C(=O)c3ccoc3)CC[C@@H]2N1CC1CC1.O=C(O)C(F)(F)F,Percent Effect,"30.3 µM, […]",-22.29%
CC(=O)NC1CCN(c2ccnc(C3CCNCC3)c2)CC1.O=C(O)C(F)(F)F,Percent Effect,"30.3 µM, […]",-10.98%
COc1ccccc1NC(=O)NCCCn1nc2ccccn2c1=O,Percent Effect,"30.3 µM, […]",-15.65%
Cc1cnc2n(c1=O)CC(C(=O)Nc1ccon1)CS2 (configuration not stated),Percent Effect,"30 µM, 30.03 µM",-0.7773%
COc1ccc(CN2CCC3(CCCN(c4ncc(F)cn4)C3)C2)cc1.O=C(O)C(F)(F)F (configuration not stated),Percent Effect,"30 µM, 30.03 µM",46.33%
O=C(O)C(F)(F)F.O=C1CC2(CNCCN(C(=O)Nc3ccccc3)C2)CN1 (configuration not stated),Percent Effect,"30.3 µM, […]",-24.96%
Cn1cccc1C(=O)N1C[C@H]2CN(Cc3cccc(F)c3)C[C@H]2C1.O=C(O)C(F)(F)F,Percent Effect,"30.3 µM, […]",-14.05%
Cc1cc(C)c(-n2cccn2)c(CN2CCOCC(CN(C)C)C2)c1 (configuration not stated),Percent Effect,"30.3 µM, […]",-14.72%
Nc1ncc2c(n1)CN(C1CCCC1)C2=O,Percent Effect,"30 µM, 30.03 µM",49.38%
Cc1ccc(CN2CCN(C3CCCC3)CC2CCO)o1 (configuration not stated),Percent Effect,"30 µM, 30.03 µM",-4.422%
O=C(O)C(F)(F)F.O=C1COC2(CCN(Cc3cccs3)CC2)CN1c1ccsc1,Percent Effect,"30 µM, 30.03 µM",3.746%
COc1ccc2c(c1)nc1n2[C@@H](CNC(=O)c2ccccn2)COC1,Percent Effect,"30 µM, 30.03 µM",-12.62%
Cc1cc(-c2cnc(NCc3ccc4c(c3)OCO4)nc2C(C)C)on1,Percent Effect,"30.3 µM, […]",70.78%
Cc1cc(NC(C)c2nnn[nH]2)n2nc(C)c(C)c2n1 (configuration not stated),Percent Effect,"30 µM, 30.03 µM",85.64%
Cn1cc(CCC(=O)N2C[C@H]3CC[C@@H]2CN(Cc2cccnc2)C3)cn1,Percent Effect,"30 µM, 30.03 µM",-23.98%
Cn1nc(C(=O)NCc2cccnc2)c2c1CCS(=O)(=O)C2,Percent Effect,"30.3 µM, […]",-19.1%
